# High-throughput results (PubChem BioAssay)
# AGP1-GFP MLPCN = modulators of TOR pathway AGP1-GFP in S. cerevisiae; 320,000 compounds, 0.02% hits; S. cerevisiae AGP1-GFP multiplex flow cytometry, 3 h; GFP as percent of DMSO wells; GFP response vs DMSO, % at 10 µM;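 active means GFP response relative to DMSO above a set limit, near screen average plus 3 SD, cut at about 150% in these data; inconclusive means fewer than 70 cells counted for the yeast strain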;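 further: median GFP channel fluorescence of the gated AGP1 strain per well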
# VLA-4 inh = inhibition in a human VLA-4 binding assay; P13612; VLA-4 expressing cells, ligand binding flow cytometry; inhibition, % (about 7 µM as worked out from the volumes in the protocol); 330,000 compounds, 0.2% hits; AID 2557; in the data active means inhibition above about 50%
# Target sequence (P13612 whole entry, looked up): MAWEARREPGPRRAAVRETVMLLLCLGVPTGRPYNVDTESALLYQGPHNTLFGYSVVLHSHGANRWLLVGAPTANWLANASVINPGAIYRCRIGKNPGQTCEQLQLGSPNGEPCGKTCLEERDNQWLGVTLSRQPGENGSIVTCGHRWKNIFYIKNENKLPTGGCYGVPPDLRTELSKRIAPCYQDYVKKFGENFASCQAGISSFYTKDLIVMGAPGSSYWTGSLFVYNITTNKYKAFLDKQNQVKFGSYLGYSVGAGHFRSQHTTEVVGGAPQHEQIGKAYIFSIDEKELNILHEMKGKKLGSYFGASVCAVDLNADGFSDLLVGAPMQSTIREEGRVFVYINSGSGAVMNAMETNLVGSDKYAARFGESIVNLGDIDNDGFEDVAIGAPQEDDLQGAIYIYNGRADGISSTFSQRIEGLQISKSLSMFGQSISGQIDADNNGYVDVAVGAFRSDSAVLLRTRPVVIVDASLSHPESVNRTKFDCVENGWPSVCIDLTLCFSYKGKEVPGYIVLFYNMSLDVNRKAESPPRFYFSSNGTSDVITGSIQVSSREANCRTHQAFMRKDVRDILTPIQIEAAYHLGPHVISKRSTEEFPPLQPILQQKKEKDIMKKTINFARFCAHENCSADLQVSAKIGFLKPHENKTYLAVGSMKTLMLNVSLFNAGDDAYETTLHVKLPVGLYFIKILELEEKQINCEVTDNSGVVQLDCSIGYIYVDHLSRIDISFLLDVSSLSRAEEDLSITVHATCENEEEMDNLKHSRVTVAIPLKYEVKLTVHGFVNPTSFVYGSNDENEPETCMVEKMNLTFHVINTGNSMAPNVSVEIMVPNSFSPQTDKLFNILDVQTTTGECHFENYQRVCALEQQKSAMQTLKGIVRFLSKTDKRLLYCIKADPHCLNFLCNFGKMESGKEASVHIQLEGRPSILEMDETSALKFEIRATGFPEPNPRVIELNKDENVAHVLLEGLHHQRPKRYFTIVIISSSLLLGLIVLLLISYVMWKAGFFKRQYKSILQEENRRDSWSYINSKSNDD
# CIT2-GFP yeast = modulators of TOR pathway CIT2-GFP in S. cerevisiae | S. cerevisiae CIT2-GFP strain, flow cytometry, 3 h; 100 means same as DMSO wells | GFP response vs DMSO, % at 10 µM | 320,000 compounds, 0.065% hits;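 active means GFP response relative to DMSO above a set limit, near the screen mean plus 3 SD, cut at about 150% in these data; inconclusive means Fewer than 70 cells measured for a yeast strain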;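 further: ratio of well median GFP fluorescence to mean of DMSO wells on the plate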
# MEP2-GFP yeast = alters MEP2-GFP fluorescence in TOR pathway yeast screen; AID 2016; GFP response vs DMSO, % at 10 µM; 330,000 compounds, 0.51% hits; S. cerevisiae MEP2-GFP strain, flow cytometry GFP, 3 h; 100% = DMSO control level;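 active means GFP response versus DMSO above a set limit, roughly screen mean plus 3 SD, cut at about 180% in these data; inconclusive means fewer than 70 cells counted for a yeast strain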;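 further: median GFP fluorescence of the barcode-gated MEP2-GFP cells per well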
# LAP4 TOR yeast = alters LAP4-GFP fluorescence in TOR pathway yeast screen; GFP response vs DMSO, % at 10 µM; S. cerevisiae LAP4-GFP multiplex, flow cytometry GFP, 3 h; median GFP as percent of DMSO wells; 320,000 compounds, 0.34% hits;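 active means GFP response vs DMSO above a set limit, about the screen mean plus 3 SD, cut at about 150% in these data; inconclusive means under 70 cell events counted for the yeast strain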
# RPL19A TOR yeast = modulators of TOR pathway RPL19A-GFP in S. cerevisiae. 330,000 compounds, 0.3% hits. percent response vs DMSO, % at 10 µM. S. cerevisiae RPL19A-GFP strain, flow cytometry, 3 h; stronger effect = lower value;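 active means percent response vs DMSO below 50%; inconclusive means fewer than 70 events counted for the yeast strain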;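 further: median channel GFP fluorescence of the barcoded RPL19A-GFP strain; lower means less RPL19A-GFP as with rapamycin TOR inhibition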
# VLA-4 allo CP = confirmation of allosteric modulators of human VLA-4 integrin | shares compounds with VLA-4 inh | U937 cells, HUTS-21 LIBS mAb binding, flow cytometry; LDV ligand present at threefold Kd | inhibition, % at 6.7 µM | 1,300 compounds, 2% hits; in the data active means inhibition above about 40%
# A number is an active result; . = inactive; ? = inconclusive; / = no result shown. Only some compounds are listed: those with a hit (about 1.1% of all), similar ones and a draw of the others.
SMILES,AGP1-GFP MLPCN,VLA-4 inh,CIT2-GFP yeast,MEP2-GFP yeast,LAP4 TOR yeast,RPL19A TOR yeast,VLA-4 allo CP
COc1cc(OC)cc(C(=O)NC(C(=O)N2CCc3ccccc3C2)C(C)C)c1 (stereo not drawn),.,49.8,.,.,.,.,.
Cc1ccc(C(=O)N2CCC(C)CC2)cc1NC1=NC2CS(=O)(=O)CC2S1 (stereo not drawn),.,66.6,.,.,.,.,.
O=C(Nc1ccc(Cl)cc1)OCc1cncs1,.,.,.,.,.,.,.
Cc1cc(S(=O)(=O)NCCCN2CCOCC2)c(C)cc1Cl,.,.,.,.,.,.,/
CCS(=O)(=O)c1ccc(N)cc1,.,58,.,.,.,.,.
Cc1ccc(SCc2nc(N)nc(Nc3ccccc3C)n2)cc1C,.,54,.,.,.,.,.
O=C(Nc1cccc(F)c1)N1CCCCCC1,.,.,.,.,.,.,/
COC(=O)c1cc(NC(=S)NC(=O)c2ccccc2)ccc1N1CCOCC1,.,.,.,.,.,.,/
O=c1cc(C(F)(F)F)nc(-n2[nH]c3c(c2=O)CCCC3)[nH]1,.,49.7,.,.,.,.,.
COc1ccccc1[C@@H]1C(c2cccc(Cl)c2)=NN(c2ccccc2)[C@H]1C(=O)N1CCOC1=O,.,.,?,.,.,.,/
COC(=O)c1ccc(C)c(NC(=O)c2ccc(Cl)c([N+](=O)[O-])c2)c1,.,53.8,.,.,.,.,.
CC(C)(C)N1CC23C=CC(C[C@@H]2C1=O)O3 (stereo partly drawn),.,.,.,.,.,.,/
O=C(c1nc2nc(-c3ccc(Cl)cc3)cc(C(F)(F)F)n2n1)N1CCOCC1,.,.,.,.,.,.,/
CC(=O)NCCc1ccc(O)cc1,.,.,.,.,.,.,/
CCn1c2ccccc2c2cc(NC(=O)c3cc(OC)cc(OC)c3)ccc21,.,.,.,.,.,.,.
Cc1ccc(C(=O)N2CC(C)CC(C)C2)cc1NC1=NC2CS(=O)(=O)CC2S1 (stereo not drawn),.,.,.,.,.,.,.
CCOc1cccc(C2CC(=O)Nc3cc(OC)c(OC)cc32)c1 (stereo not drawn),.,51,.,.,.,.,.
COC(=O)CNC(=O)C(C)(C)Oc1ccc(Cl)cc1,.,.,.,.,/,.,/
CC(C)Oc1cccc(-c2cc(C(=O)N3CCN(c4ncccn4)CC3)c3ccccc3n2)c1,.,.,.,.,.,.,.
O=C(CNS(=O)(=O)c1ccccc1)N1CCc2ccccc2C1,.,.,.,.,.,.,/
Nc1nc(Nc2cccc(F)c2)nc(NCCO)c1[N+](=O)[O-],.,.,.,.,.,.,/
COc1ccccc1N1CCN(C(=O)c2ccc3[nH]c(C)c(C)c3c2)CC1,.,50.1,.,.,.,.,.
COCCn1c(=N)c(C(=O)NCCc2ccc(OC)cc2)cc2c(=O)n3cccc(C)c3nc21,/,.,.,.,.,.,/
CN(C)CCOc1ccc(-c2c(-c3ccccc3)sc3ccccc23)cc1,/,70.3,/,/,/,/,.
CCNC(=S)N(CCCN(CC)CC)Cc1cc2cc3c(cc2[nH]c1=O)OCO3,.,.,.,.,.,.,/
SMILES,AGP1-GFP MLPCN,VLA-4 inh,CIT2-GFP yeast,MEP2-GFP yeast,LAP4 TOR yeast,RPL19A TOR yeast,VLA-4 allo CP
COC(=O)c1cccc(NC(=S)Nc2cc(Cl)ccc2OC)c1,.,.,.,.,.,.,/
COc1cccc(OC)c1OCCCCc1c(C)n[nH]c1C,.,58.6,.,.,.,.,.
CCn1c(-c2cc(-c3ccc(C)c(C)c3)nc3ccccc23)n[nH]c1=S,.,.,.,.,.,.,/
COc1ccc(-n2cnc3cc(C(=O)NCCN4CCOCC4)ccc32)cc1,.,.,.,.,.,.,.
O=c1n(Cc2ccccc2)nc2n1-c1ccccc1SC2,.,.,.,.,.,.,/
CCOC(=O)c1c(NC(=O)CN(C)C)sc(C(=O)N(CC)CC)c1C,.,.,.,.,.,.,/
NNC(=O)c1ccc(CSc2cccc3cccnc23)cc1,.,.,.,.,.,.,/
Cc1cccc(N2CCN(C(=O)c3ccccc3SCC(=O)N3CCCC3)CC2)c1C,.,.,.,.,.,.,/
COc1ccc(NC(=O)C2CCN(C(=O)c3ccccc3)CC2)cc1OC,.,.,.,.,.,.,/
O=C(CSc1cccc[n+]1[O-])N1CCCCCC1,.,.,.,.,.,.,/
CNC(=O)c1cc(Oc2ccc(NC(=O)Nc3ccc(Cl)c(C(F)(F)F)c3)cc2)ccn1,.,.,.,.,.,.,/
CCN(CC)S(=O)(=O)c1cccc(C(=O)OCC(=O)Nc2ccccc2OC(F)F)c1,.,.,.,.,.,.,.
COCc1c(C(=O)OCC(=O)NCc2ccco2)oc2ccccc12,.,.,.,.,.,.,/
COc1ccc(NS(=O)(=O)c2ccc(C)c(C(=O)N3CC(C)OC(C)C3)c2)cc1 (stereo not drawn),.,.,.,.,.,.,/
O=C(CSc1ccc2nnc(-c3cccnc3)n2n1)NCC1CCCO1 (stereo not drawn),.,.,.,.,.,.,.
O=C(c1ccc(NC2=NC3CS(=O)(=O)CC3S2)cc1)N1CCN(c2ccccc2F)CC1 (stereo not drawn),.,.,.,.,.,.,/
Cc1ccc(C)c(N2CCN(C(=O)c3ccc(Cl)c(NC4=NC5CS(=O)(=O)CC5S4)c3)CC2)c1 (stereo not drawn),.,.,.,.,.,.,.
N#Cc1ccc(COc2cccnc2[N+](=O)[O-])cc1,.,.,.,.,.,.,/
Cc1nnc(NC(=O)CSc2ccc3nnc(-c4cccnc4)n3n2)s1,.,54,.,.,.,.,.
CN(C)S(=O)(=O)c1cccc(C(=O)NCC2CCCCC2)c1,.,.,.,.,.,.,/
O=C(CCC(=O)N1CCCCCC1)NCc1ccc(F)cc1,.,.,.,.,.,.,/
